# IL1B secr inh: qHTS for Inhibitors of Inflammasome Signaling: IL-1-beta AlphaLISA Primary Screen; THP-1 LPS/ATP IL-1B secretion, AlphaLISA, 16 h; hits give low values; activity change, % at 57.5 µM; hit rate 4.7% among 360,000; in the data active means activity change below about -50%; inconclusive means mostly about -30% to -49%
#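 Secreted IL-1B measured by AlphaLISA bead assay after 16 h compound exposure of THP-1 cells; compounds (final up to 57.5 uM) added 1 h before LPS (250 ng/mL) and ATP (1.25 mM) stimulation; lower signal means less secretion.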
# HepG2 tox: qHTS for Inhibitors of TGF-b: Cytotox Counterscreen | HepG2 CAGA-GFP viability, ATP luminescence, 18 h | hit rate 0.76% among 410,000 | Potency, µM (series often up to 46.1 µM), actives largely listed as cytotoxic
#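 CellTiter-Glo luminescence gave cytotoxicity after 18 hours at 37 degrees C. The cells were HepG2 CAGA-GFP in 1% FBS DMEM, stimulated with 500 pg/mL TGF-beta after compound addition. %Activity was normalised to no-cell wells (complete cell-killing) and DMSO (no toxicity), and curves were fitted and classified.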
# DT40 TDP1 no CPT: qHTS for Inhibitors of human tyrosyl-DNA phosphodiesterase 1 (TDP1): qHTS in cells in absence of CPT; DT40 Tdp1-/- hTDP1 cells, no CPT, ATP luminescence, 48 h; Potency, µM (doses to about 46.2 µM), usual class: inhibitors; hit rate 15% among 420,000; AID 686978, 2013; further: nearly all actives have a fitted effect of over 55% in size
#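 Cells were dispensed at 400 per well, compounds added by pin tool, plates incubated ≥48 hr at 37 °C, then CellTiter-Glo added for 30 min at room temperature before luminescence reading. Line: DT40 Tdp1-/- complemented with hTDP1; camptothecin omitted.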
# DT40 TDP1 CPT: qHTS for Inhibitors of human tyrosyl-DNA phosphodiesterase 1 (TDP1): qHTS in cells in presence of CPT; hit rate 12% among 420,000; Potency, µM (titrated, usually from 46.2 µM), usual class: inhibitors; chicken DT40 Tdp1-/-;hTDP1 cells + 20 nM CPT, ATP luminescence, 48 h; further: nearly all actives have a fitted effect of over 55% in size
#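 Chicken DT40 Tdp1-/- cells complemented with human TDP1, 400 cells/well, exposed to compounds plus 20 nM camptothecin for at least 48 h at 37 C; viability read as ATP content by CellTiter-Glo luminescence.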
# TDP1 inh: qHTS Assay for Inhibitors of Tyrosyl-DNA Phosphodiesterase (TDP1). Tyrosyl-DNA phosphodiesterase 1 (Homo sapiens), Q9NUW8. recombinant TDP1, AlphaScreen DNA substrate cleavage. Potency, µM (titrated, usually from 130 µM), most hits filed as inhibitors. hit rate 0.28% among 350,000. AID 485290, 2010; further: nearly all actives have a fitted effect of over 40% in size
# Target sequence (Q9NUW8 whole entry, looked up): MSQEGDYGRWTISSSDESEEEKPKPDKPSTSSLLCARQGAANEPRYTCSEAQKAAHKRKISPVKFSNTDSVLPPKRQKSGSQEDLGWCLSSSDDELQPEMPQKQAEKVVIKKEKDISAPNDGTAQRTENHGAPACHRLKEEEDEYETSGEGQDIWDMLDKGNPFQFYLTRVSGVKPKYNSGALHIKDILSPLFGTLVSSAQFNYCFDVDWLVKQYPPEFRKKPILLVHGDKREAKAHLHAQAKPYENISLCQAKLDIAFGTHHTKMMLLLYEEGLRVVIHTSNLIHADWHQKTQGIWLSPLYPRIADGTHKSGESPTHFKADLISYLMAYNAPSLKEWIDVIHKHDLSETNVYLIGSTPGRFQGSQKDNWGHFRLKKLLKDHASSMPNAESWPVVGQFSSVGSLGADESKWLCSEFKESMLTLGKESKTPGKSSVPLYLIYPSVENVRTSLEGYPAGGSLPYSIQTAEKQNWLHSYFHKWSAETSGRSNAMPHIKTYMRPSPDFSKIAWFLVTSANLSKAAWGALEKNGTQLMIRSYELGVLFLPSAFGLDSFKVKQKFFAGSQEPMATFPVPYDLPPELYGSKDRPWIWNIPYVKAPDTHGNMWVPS
#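 E. coli-derived human Tdp1, 1 nM final. Cpd preinc 15 min RT; substrate 15 nM final, 5 min RT; AS bead mix 10 ug/ml final, 10 min RT. Signal loss = tyrosine-FITC cleavage. No-enzyme wells = max signal.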
# TGFb inhibitor: qHTS for Inhibitors of TGF-b. Potency, µM (series often up to 46.1 µM), hits mostly inhibitors. hit rate 1.2% among 410,000. AID 588855, 2011. HepG2 CAGA-GFP TGF-b/SMAD3 reporter, GFP fluorescence, 18 h; TGF-beta stimulated, 500 pg/mL final; further: nearly all actives have a fitted effect of over 65% in size
#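 Using HEPG2 CAGA-GFP reporter cells at 1000 cells/well, we pinned test compounds, stimulated with recombinant TGF-beta (500 pg/mL final) and measured total well GFP after 18 h.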
# Numbers stand for hits; - = inactive; ? = inconclusive; . = no result given; [ ] = remark or other dose. In the library only some 18% were active in any assay of this set; here they are far more common. Unless noted, the call rests on the fitted dose curve; in most records, active means well fitted curve in the direction sought with a large enough effect; inconclusive means small, poorly fitted or top-dose-only effect, or another doubt; inactive means no such curve, though single readings can be large; an effect the other way counts as inactive or inconclusive.
SMILES,IL1B secr inh,HepG2 tox,DT40 TDP1 no CPT,DT40 TDP1 CPT,TDP1 inh,TGFb inhibitor
NC(=O)c1nc(-c2cccs2)nc2c1[nH]c(=O)n2-c1ccc(F)cc1,-,-,?,-,-,-
Cc1ccc(NC(=O)Nc2nnc(N(C)C3CCCCC3)s2)c(Cl)c1,.,-,?,16µM,-,-
O=C(CNC(=O)c1ccc2ccccc2c1)NC1CCCCC1,-,-,-,-,-,-
CC1(C)CC(=O)C(C=Nc2ccc(O)cc2)=C(O)C1,-,-,23µM,?,-,-
COc1ccccc1NC(=O)c1sc2nc(C)c(C(=O)Nc3ccc(C)cc3C)c(-c3ccc(Br)cc3)c2c1N,.,-,-,-,-,-
CCCCn1c(O)c(/C=C/C=C/C=Nc2ccccc2)sc1=S,-,-,15µM,12µM,-,?
c1ccc(C2=Nc3ccccc3NC(c3ccccc3)C2)cc1 (centres undefined),-,-,15µM,?,-,-
O=C1C2C(C(=O)N1c1ccncc1)C1C=CC2C12CC2 (centres undefined),-,-,-,?,-,-
O=c1cc(/C=C/c2ccccc2)oc2ccccc12,-,-,?,16.4µM,-,-
CN(C)S(=O)(=O)c1cc(NC(=O)CSc2ncc(C(F)(F)F)cc2Cl)ccc1Cl,-82,-,16µM,15µM,-,?
CC1(c2nnc(-c3cccc(Cl)c3)o2)CC(c2ccccc2)=NO1 (centres undefined),-,-,-,-,.,-
O=C(NCC(c1cccs1)N1CCOCC1)c1ccc(Cl)c(S(=O)(=O)N2CCOCC2)c1 (centres undefined),-,-,-,-,-,-
O=C1NC(=S)SC1=Cc1ccc(F)cc1,-,-,?,?,.,?
COc1cccc(C=Nc2cc(C)cc(C)c2)c1O,-,-,-,-,-,-
Cc1cc(NC(=O)CCS(=O)(=O)c2nc(-c3ccccc3)cc(C(F)(F)F)n2)no1,-121,-,1.8µM,1.6µM,-,?
COc1ccc(/C=N/NC(=O)c2ccccc2OC)cc1COc1ccccc1[N+](=O)[O-],-,-,29µM,18µM,-,-
COc1cccc2nc3cc(C)c(C)cc3nc12,-,-,18.4µM,13µM,-,-
CC1=NNC(=O)C(CC(=O)Nc2ccc(Cl)c(Cl)c2)C1 (centres undefined),-,-,-,-,-,-
Cn1c(SCc2cccc(F)c2)nc2c([nH]c3ccccc32)c1=O,.,-,?,7.3µM,-,-
O=C(O)CCCCCN1C(=O)/C(=C/c2cn(-c3ccccc3)nc2-c2cccs2)SC1=S,-,-,14.6µM,-,.,-
CCCCNS(=O)(=O)c1ccc(N2CCCCS2(=O)=O)cc1,.,-,23µM,?,-,-
COc1cccc(NS(=O)(=O)c2cc3c(cc2C)N(C)CCO3)c1,-,-,?,?,.,-
OC(c1ccc(F)cc1)c1nc(/C=C/c2ccccc2)cs1 (centres undefined),-,-,-,?,.,?
Clc1cccc(CN2CCCCCCC2)c1Cl,-,-,?,-,-,-
CCC/C=C(\CCC)C(NS(=O)(=O)c1ccc(Cl)cc1)c1ccccc1 (centres undefined),.,.,.,.,-,.
O=[N+]([O-])c1ccccc1/C=C/CN1CCN(Cc2ccc3c(c2)OCO3)CC1,-,-,-,-,.,-
COc1cc(OC)c(NC(=O)C(C)n2nc(-c3ccc(C)c(C)c3)ccc2=O)cc1Cl (centres undefined),.,-,13µM,14.6µM,-,?
COc1cc2c(cc1CC=C(C)C)C(=O)C[C@@H](c1ccc(O)cc1)O2,.,.,.,.,-,.
Cc1ccc(N(C)C(=O)c2cc(S(=O)(=O)N3CCc4ccccc43)cn2C)cc1,-,-,?,?,.,-

# High-throughput results (PubChem BioAssay)
